Measured values from PubChem BioAssay.
Calls of active or inactive are those of the source.

How the values were obtained:
[1] = small molecules captured by biotinylated probe aFSTL3 – biochemical, small-molecule microarray, fluorescence 635/667, stem cell growth factor project, primary screen (AID 1064); settings: higher = more signal;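 note: measures binding of the biotinylated anti-FSTL3 antibody to printed compounds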
[2] = binders from COS7 lysate, DM2A8 probe, primary screen, torsin A project, cell lysate, small-molecule microarray, fluorescence 635/667 (AID 1065); settings: higher = more signal, COS7 lysate expressing mutant human TOR1A
[3] = small molecules captured by biotinylated probe aFGF2 – biochemical, small-molecule microarray, fluorescence 635/667, stem cell growth factor project, primary screen (AID 1067); settings: higher = more signal;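 note: measures binding of biotinylated aFGF2 protein to printed compounds on slides; z-score merges feature fluorescence and signal-to-noise across triplicate slides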
[4] = small molecules captured by biotinylated probe aFGF10 – biochemical, small-molecule microarray, fluorescence 635/667, stem cell growth factor project, primary screen (AID 1071); settings: higher = more signal;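 note: score merges 667 nm spot intensity and signal to noise from triplicate slides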
[5] = molecular target: Neurogenic locus notch homolog protein 2 (Homo sapiens) (UniProt Q04721); assay: small molecules binding Notch2 protein – biochemical, small-molecule microarray, 635 nm fluorescence, stem cell growth factors, primary screen (AID 1073); settings: higher = more signal
Chain of Neurogenic locus notch homolog protein 2 (Homo sapiens) (Q04721 whole entry, looked up, canonical isoform): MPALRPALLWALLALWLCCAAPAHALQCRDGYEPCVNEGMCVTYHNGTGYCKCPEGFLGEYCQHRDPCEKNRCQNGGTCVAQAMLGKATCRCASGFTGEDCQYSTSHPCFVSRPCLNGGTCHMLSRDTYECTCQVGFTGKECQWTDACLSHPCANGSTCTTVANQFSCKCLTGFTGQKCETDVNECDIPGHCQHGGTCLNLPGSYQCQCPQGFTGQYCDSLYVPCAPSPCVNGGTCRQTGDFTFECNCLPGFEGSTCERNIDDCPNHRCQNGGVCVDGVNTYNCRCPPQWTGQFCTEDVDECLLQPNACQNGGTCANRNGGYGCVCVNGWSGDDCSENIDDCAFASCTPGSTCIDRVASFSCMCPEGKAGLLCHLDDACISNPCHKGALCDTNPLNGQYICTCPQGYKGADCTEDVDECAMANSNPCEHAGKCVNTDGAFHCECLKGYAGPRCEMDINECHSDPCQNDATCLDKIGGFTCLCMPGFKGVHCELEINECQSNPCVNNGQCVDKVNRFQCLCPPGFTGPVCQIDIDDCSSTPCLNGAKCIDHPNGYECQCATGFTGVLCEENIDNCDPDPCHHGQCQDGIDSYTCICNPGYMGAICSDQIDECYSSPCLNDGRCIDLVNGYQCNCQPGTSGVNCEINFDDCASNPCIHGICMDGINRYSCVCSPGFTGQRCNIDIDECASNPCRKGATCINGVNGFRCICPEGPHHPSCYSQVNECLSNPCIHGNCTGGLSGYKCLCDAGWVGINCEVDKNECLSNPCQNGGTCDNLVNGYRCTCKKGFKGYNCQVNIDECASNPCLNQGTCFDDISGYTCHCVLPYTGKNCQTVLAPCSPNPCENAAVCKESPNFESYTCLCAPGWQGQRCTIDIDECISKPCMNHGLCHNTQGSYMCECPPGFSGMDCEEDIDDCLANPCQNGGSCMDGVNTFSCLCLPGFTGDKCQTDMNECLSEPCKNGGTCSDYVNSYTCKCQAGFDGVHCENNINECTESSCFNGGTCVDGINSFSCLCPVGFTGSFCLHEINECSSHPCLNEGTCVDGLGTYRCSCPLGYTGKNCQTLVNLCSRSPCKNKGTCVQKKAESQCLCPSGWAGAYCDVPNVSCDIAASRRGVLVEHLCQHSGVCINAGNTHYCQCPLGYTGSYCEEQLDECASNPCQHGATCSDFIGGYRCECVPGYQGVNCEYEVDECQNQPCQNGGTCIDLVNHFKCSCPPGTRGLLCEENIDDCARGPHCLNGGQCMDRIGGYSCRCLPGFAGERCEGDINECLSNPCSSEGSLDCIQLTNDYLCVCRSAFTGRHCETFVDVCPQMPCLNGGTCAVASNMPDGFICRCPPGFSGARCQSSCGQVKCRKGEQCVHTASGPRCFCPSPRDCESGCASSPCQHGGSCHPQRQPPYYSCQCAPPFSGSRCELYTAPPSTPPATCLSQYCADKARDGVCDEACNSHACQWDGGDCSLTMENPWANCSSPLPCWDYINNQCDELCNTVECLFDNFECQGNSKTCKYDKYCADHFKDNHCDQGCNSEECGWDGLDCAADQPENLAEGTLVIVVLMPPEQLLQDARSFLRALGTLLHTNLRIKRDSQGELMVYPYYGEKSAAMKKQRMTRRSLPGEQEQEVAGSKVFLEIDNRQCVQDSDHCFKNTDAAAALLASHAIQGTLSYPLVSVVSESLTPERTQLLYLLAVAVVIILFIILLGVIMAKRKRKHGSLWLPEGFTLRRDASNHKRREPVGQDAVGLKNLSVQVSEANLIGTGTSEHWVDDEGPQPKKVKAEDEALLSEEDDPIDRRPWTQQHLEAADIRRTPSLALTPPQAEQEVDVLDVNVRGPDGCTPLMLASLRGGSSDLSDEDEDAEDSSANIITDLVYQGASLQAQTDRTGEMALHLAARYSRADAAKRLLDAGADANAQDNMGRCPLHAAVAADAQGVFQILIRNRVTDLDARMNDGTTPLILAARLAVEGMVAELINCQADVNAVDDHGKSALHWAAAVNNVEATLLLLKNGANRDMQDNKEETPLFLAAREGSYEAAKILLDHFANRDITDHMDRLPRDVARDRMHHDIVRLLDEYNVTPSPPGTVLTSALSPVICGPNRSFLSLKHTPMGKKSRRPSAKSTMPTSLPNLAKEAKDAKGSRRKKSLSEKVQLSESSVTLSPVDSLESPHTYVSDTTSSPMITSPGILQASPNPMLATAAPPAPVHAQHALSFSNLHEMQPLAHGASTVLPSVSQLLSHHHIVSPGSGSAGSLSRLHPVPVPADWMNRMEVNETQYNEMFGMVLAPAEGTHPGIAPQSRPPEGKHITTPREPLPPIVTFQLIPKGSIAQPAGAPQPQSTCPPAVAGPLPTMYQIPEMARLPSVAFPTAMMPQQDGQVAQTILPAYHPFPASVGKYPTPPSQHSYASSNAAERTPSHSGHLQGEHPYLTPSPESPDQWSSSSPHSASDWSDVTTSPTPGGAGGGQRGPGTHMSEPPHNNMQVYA

[6] = molecular target: Pro-neuregulin-1, membrane-bound isoform (Homo sapiens) (UniProt Q02297); assay: small molecules binding neuregulin-1 protein – biochemical, small-molecule microarray, fluorescence 635/667, psychiatric disease protein project, primary screen (AID 1075); settings: NRG1 binding, 635 nm fluorescence, higher = more signal;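 note: score combines 667 nm spot fluorescence with signal to noise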
[7] = tested on: Neuregulin-1 EGF-like domain; assay: small molecules binding NRG1 EGF domain – biochemical, small-molecule microarray, 635 nm fluorescence, primary screen (AID 1081); settings: higher = more signal;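 note: binding of the protein to compounds printed on small-molecule microarray slides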
[8] = FRG1 expression reporter modulators in myotubes – cell-based, C2C12 myotubes, firefly/Renilla luciferase, luminescence, FRG1 inhibition for FSHD, primary screen (AID 1084); settings: FRG1 promoter luciferase, higher = more signal, called active from +8 up or from −8 down
[9] = small molecules captured by biotinylated probe aFST – biochemical, small-molecule microarray, fluorescence 635/667, stem cell growth factor project, primary screen (AID 1086); settings: higher = more signal;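 note: score merges 667 nm fluorescence with signal-to-noise of each printed compound spot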
[10] = binders of probe aHhip on microarray, primary screen, stem cell growth factor project, biochemical, small-molecule microarray, fluorescence 635/667 (AID 1087); settings: higher = more signal;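 note: score merges spot fluorescence at 667nm with spot signal to noise ratio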
[11] = tested on: PRMT1 (protein arginine N-methyltransferase 1); assay: small molecules binding arginine methyltransferase PRMT1 – biochemical, small-molecule microarray, 635 nm fluorescence, primary screen (AID 1088); settings: higher = more signal;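 note: binding of Prmt1 protein to compounds spotted on small-molecule microarray slides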
[12] = growth effects on S. cerevisiae YJM789 – YJM789 clinical isolate, OD600, 24 h, basal, primary screen (AID 1089); settings: higher = more signal, called active from +8 up or from −8 down;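 note: growth of clinical yeast isolate S. cerevisiae YJM 789 seeded 1000 cells per well; test concentration not given here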
[13] = S. pombe growth modifiers, basal conditions – strain 972, OD600, 24 h, no modulator, primary screen (AID 1090);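 note: basal condition with compound alone and no growth modifier present; test concentration not given here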; settings: S. pombe 972 growth, higher = more signal, called active from +8 up or from −8 down
[14] = budding yeast growth modifiers under rapamycin – strain BY4716, OD600, 96 h, primary screen (AID 1091); note: test concentration not given here; settings: S. cerevisiae BY4716 + rapamycin, higher = more signal, called active from +8 up or from −8 down
[15] = molecular target: Torsin-1A-interacting protein 2 (Homo sapiens) (UniProt Q8NFQ8); assay: small molecules binding lysate-expressed LULL1 – cell lysate, human LULL1 lysate, 635/667 nm fluorescence, primary screen (AID 1092); settings: small-molecule microarray, hLULL1 lysate binding, 635 nm fluorescence; higher = more signal;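 note: probe is lysate of COS7 cells overexpressing human LULL1; score merges per-feature 667 nm fluorescence with signal-to-noise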
[16] = optical density change of DRC41 E. coli – strain DRC41, OD650, 24 h, E. coli filamentation project, primary screen (AID 1093);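 note: MC1000 strain lacking acrAB efflux and sulA so SOS filamentation is blocked; test concentration not given here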; settings: E. coli DRC41 growth, higher = more signal, called active from +8 up or from −8 down
[17] = probe aLefty2 binding to arrayed compounds – biochemical, biotinylated probe, 635/667 nm fluorescence, primary screen (AID 1094); settings: small-molecule microarray, higher = more signal;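 note: score merges spot fluorescence near 667 nm with spot signal-to-noise ratio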
[18] = tested on: Noggin (protein binding on small-molecule microarray); assay: small molecules binding Noggin protein – biochemical, 635/667 nm fluorescence, primary screen (AID 1095); settings: 635 nm fluorescence, higher = more signal;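 note: score merges 667 nm feature fluorescence with signal to noise over triplicate slides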
[19] = molecular target: Neurogenic locus notch homolog protein 3 (Homo sapiens) (UniProt Q9UM47); assay: small molecules binding NOTCH3 protein – biochemical, 635/667 nm fluorescence, primary screen (AID 1096); settings: small-molecule microarray, 635 nm fluorescence, higher = more signal
Chain of Neurogenic locus notch homolog protein 3 (Homo sapiens) (Q9UM47 whole entry, looked up): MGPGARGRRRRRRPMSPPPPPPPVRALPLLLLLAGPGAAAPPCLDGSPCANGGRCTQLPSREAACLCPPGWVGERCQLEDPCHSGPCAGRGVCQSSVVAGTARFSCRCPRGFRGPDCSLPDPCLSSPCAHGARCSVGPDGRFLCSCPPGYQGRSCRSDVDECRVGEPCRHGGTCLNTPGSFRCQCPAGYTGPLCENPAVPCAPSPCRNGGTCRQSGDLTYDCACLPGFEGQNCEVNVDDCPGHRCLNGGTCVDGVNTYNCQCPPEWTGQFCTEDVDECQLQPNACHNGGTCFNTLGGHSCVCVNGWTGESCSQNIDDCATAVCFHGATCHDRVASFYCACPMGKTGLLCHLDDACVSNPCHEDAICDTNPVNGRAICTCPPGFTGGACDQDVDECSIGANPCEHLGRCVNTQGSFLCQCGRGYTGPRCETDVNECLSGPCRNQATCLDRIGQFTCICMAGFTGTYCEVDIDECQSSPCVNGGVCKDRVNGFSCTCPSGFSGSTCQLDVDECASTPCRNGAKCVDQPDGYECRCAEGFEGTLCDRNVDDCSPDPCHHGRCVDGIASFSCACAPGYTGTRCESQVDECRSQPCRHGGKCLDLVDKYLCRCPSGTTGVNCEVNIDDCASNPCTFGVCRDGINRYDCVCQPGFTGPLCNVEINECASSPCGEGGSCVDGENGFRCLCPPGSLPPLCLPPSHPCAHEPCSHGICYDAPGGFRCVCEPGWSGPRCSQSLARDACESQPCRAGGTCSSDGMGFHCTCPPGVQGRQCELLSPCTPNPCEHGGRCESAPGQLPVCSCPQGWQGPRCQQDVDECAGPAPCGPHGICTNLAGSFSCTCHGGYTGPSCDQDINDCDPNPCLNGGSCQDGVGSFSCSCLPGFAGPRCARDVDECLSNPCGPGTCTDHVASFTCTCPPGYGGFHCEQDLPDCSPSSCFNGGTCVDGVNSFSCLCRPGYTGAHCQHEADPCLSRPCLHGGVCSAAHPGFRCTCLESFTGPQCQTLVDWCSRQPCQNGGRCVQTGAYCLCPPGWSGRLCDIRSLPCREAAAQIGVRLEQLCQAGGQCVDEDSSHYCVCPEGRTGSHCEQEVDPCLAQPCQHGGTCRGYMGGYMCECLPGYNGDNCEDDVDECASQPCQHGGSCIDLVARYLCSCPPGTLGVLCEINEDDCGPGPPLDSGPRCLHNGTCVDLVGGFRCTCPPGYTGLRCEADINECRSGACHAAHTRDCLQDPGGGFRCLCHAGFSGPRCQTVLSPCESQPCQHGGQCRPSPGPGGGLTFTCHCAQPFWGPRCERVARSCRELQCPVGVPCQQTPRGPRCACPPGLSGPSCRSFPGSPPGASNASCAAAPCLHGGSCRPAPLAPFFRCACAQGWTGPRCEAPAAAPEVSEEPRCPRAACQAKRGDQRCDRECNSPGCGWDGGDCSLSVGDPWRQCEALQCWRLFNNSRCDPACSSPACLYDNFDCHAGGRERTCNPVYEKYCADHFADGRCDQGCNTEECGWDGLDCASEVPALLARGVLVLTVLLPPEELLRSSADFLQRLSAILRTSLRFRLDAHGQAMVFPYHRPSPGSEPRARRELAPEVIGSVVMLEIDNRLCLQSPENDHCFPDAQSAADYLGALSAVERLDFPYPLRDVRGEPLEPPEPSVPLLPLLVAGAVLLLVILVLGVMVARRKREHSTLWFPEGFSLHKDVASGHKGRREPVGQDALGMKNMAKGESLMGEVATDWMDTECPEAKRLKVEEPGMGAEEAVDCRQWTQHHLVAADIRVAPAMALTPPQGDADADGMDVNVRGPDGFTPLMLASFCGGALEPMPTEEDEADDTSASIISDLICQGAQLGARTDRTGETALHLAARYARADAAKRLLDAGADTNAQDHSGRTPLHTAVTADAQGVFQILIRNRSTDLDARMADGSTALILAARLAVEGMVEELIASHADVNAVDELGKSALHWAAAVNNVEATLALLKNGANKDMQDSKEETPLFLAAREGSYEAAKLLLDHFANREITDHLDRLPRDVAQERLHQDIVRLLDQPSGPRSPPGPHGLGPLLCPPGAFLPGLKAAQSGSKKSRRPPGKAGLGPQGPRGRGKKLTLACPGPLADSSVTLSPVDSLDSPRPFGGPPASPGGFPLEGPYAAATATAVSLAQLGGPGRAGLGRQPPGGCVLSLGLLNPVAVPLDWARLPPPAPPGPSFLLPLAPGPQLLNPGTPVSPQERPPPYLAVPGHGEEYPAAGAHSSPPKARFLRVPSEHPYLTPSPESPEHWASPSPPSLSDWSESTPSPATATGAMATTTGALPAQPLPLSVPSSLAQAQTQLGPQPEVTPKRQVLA

[20] = probe aEGFR binding to arrayed compounds – biochemical, biotinylated probe, 635/667 nm fluorescence, primary screen (AID 1097); settings: small-molecule microarray, higher = more signal;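 note: probe is a biotinylated anti-EGFR antibody binding compounds printed on slides; score combines fluorescence near 667 nm and signal to noise of each spot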

SMILES	composite z-score [1]	composite z-score [2]	composite z-score [3]	composite z-score [4]	composite z-score [5]	composite z-score [6]	composite z-score [7]	z-score [8]	composite z-score [9]	composite z-score [10]	composite z-score [11]	z-score [12]	z-score [13]	z-score [14]	composite z-score [15]	z-score [16]	composite z-score [17]	composite z-score [18]	composite z-score [19]	composite z-score [20]
COC(=O)C(CC#Cc1ccc2c(c1)[C@]1(C(=O)N2)[C@H](C(N)=O)[C@H]2C(=O)O[C@H](c3ccccc3)[C@H](c3ccccc3)N2[C@@H]1c1ccc(O)cc1)C(=O)OC	-0.343	-0.067	-0.245	-1.28	-0.618	0.205	0.699	-0.117 (inactive)	-0.882	0.384	-0.95	0.337 (inactive)	-1.04 (inactive)	0.484 (inactive)	0.0509	1.61 (inactive)	-0.117	-1.1	-1.23	-0.442
CC(C)C(CO)N1C(=O)[C@@H]2C3C(=O)OCCC/C=C\[C@H]3OC23C=CCN(C(C)C)C(=O)[C@@H]13 (stereo not given in full)	0.303	0.716	-0.116	-0.836	-1.43	2.17	0.784	0.366 (inactive)	-0.381	-0.0994	0.613	-1.1 (inactive)	-1.55 (inactive)	-1.1 (inactive)	2.65	2.41 (inactive)	0.727	-0.868	-0.134	-0.188
COC(=O)C1=CC(c2ccc(CO)cc2)=CC(C2CC2)N(C)C=C1C(=O)OC (stereo not given)	0.315	0.903	-0.0538	-0.0649	0.115	1.61	0.97	-1.67 (inactive)	0.0593	-0.0994	1.31	-5.61 (inactive)	-4.93 (inactive)	-2.41 (inactive)	2.6	0.585 (inactive)	-0.141	-0.946	-0.464	-0.154
O=C1O[C@@H](c2ccccc2)[C@@H](c2ccccc2)N2[C@@H](c3ccc(OCCO)cc3)[C@]3(C(=O)Nc4ccc(C#CC5(O)CCCCCC5)cc43)[C@@H](C(=O)NC[C@H](O)c3ccccc3)[C@H]12	0.0882	1	-0.0258	1.06	1.42	1.43	1.26	-0.222 (inactive)	0.934	-0.191	1.55	1.24 (inactive)	1.21 (inactive)	5.49 (inactive)	2.3	3.13 (inactive)	0.0844	0.982	1.04	-0.0332
C=CC[C@@H](OC(=O)Nc1ccc(SC)cc1)c1ccc(OCCO)cc1	1.15	-0.325	-0.175	-0.932	-1.77	0.767	0.801	4.02 (inactive)	-0.464	-0.251	-0.306	-0.0227 (inactive)	-3.88 (inactive)	0.0294 (inactive)	2.42	1.4 (inactive)	0.214	-1.07	-0.525	-0.204
CCOC(=O)C[C@H]1[C@H](OC(=O)c2ccc(C(=O)c3ccccc3)cc2)[C@@H](NC(=O)Cc2ccc(OC)cc2)c2cc(OCCCO)ccc2N1C(=O)Cc1ccc(OC)cc1	0.0476	0.346	0.007	0.35	0.903	0.752	0.668	-1.22 (inactive)	0.971	-0.132	1.21	-0.574 (inactive)	-1.42 (inactive)	-0.914 (inactive)	1.66	1.78 (inactive)	0.0673	0.22	1.13	-0.0131
C=CCC(OC(C)=O)[C@@H]1[C@@H](N(Cc2ccc(-c3ccccc3)cc2)C(=O)c2ccc(-c3ccccc3)cc2)c2cc(OCCCO)ccc2N1C(=O)c1ccc(-c2ccccc2)cc1 (stereo not given in full)	0.54	0.054	0.032	-0.0598	-0.0106	-0.333	-0.864	-0.0089 (inactive)	0.214	-0.146	-0.655	-0.611 (inactive)	-0.811 (inactive)	0.131 (inactive)	0.399	1.99 (inactive)	0.0525	-0.846	-0.83	-0.0981
C=CCN1C(=O)[C@@]2(O[C@@H](CCn3cc(CCO)nn3)[C@H]([Si](C)(C)c3ccc(OC)cc3)[C@H]2C)c2cc(N3C(=O)c4cccc5cccc3c45)ccc21	-0.323	0.749	-0.0839	0.569	0.705	1.11	0.813	-2.79 (inactive)	0.42	0.142	0.949	-0.309 (inactive)	0.593 (inactive)	13.5 (active)	0.875	2.4 (inactive)	-0.0592	0.412	1.07	-0.0332
NCCCCCNC(=O)[C@H]1C[C@H]2C(=O)NCC(=O)N2[C@H]1c1ccc(O)cc1	-0.136	2.22	-0.113	0.847	0.775	1.3	1.22	1.51 (inactive)	0.106	0.154	1.55	0.535 (inactive)	-1.08 (inactive)	1.11 (inactive)	2.16	1.1 (inactive)	-0.0424	1.86	0.906	0.186
CC(C)CNC(=O)[C@@H]1c2ccccc2C(=O)N(Cc2ccc(OC(F)(F)F)cc2)[C@H]1c1ccc(CO)cc1	-0.0768	0.849	-0.0095	0.34	0.988	1.15	1.21	-2.61 (inactive)	0.941	-0.206	1.54	-1.87 (inactive)	-2.91 (inactive)	-1.06 (inactive)	3.01	3.96 (inactive)	-0.0329	1.3	1.04	0.0378
